The supplement of paper PMC11732987, “Enantioselective OTUD7B fragment discovery through chemoproteomics screening and high-throughput optimisation” (Communications Chemistry, 2025)

Experiments:
Experiment in all cases: log2 ratio of Biotin-Ahx-Ub-VS probe labelling (fragment/DMSO); higher = less target engagement (more negative = stronger competition), active = hit call of the paper (q ≤ 0.05, log2 ratio ≤ -1)
Conditions in all cases: compound concentration: 200 uM; treatment time: 3 h
USP19 = molecular target: T1, USP19 (UniProt O94966)
T1 sequence (whole entry): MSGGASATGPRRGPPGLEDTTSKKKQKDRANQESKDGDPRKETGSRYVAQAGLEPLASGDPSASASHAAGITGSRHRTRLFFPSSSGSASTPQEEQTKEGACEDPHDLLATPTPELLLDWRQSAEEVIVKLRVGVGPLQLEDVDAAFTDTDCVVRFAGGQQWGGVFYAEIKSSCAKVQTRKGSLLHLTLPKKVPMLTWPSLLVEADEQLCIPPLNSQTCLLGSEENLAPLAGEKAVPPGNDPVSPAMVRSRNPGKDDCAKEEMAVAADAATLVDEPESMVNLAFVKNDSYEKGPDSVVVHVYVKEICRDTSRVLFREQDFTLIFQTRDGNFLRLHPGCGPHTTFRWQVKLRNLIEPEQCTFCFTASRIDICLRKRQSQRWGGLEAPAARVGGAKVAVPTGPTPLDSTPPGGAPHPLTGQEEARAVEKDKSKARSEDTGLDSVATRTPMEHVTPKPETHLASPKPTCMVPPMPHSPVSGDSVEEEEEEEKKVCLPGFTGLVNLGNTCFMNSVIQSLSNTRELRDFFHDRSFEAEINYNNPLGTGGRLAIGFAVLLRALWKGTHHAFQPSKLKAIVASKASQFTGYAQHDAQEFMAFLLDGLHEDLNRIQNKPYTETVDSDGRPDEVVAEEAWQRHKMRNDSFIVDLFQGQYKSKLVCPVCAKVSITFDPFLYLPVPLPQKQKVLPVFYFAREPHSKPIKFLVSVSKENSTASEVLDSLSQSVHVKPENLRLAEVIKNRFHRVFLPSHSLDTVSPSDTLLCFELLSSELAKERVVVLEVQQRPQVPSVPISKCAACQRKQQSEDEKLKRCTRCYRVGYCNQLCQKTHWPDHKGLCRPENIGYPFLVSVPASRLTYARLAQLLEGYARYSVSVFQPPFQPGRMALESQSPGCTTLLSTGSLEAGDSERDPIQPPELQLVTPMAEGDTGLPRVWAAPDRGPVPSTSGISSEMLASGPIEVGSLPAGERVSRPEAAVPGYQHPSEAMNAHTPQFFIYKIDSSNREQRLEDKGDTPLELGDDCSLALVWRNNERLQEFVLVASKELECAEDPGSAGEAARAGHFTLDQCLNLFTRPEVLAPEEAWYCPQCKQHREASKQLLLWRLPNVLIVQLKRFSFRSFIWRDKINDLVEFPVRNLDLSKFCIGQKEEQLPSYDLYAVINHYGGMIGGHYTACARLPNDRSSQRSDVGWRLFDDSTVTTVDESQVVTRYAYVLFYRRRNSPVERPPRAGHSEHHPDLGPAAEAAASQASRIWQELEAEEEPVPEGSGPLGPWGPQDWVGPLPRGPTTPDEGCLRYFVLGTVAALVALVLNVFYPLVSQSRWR
Procedure, shortened: (§1)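 Triplicate samples of HEK293T lysate, 495 µg each, received fragment at 200 µM or vehicle for 3 h, followed by Biotin-Ahx-Ub-VS (0.5 µM final) for 1 h. After NeutrAvidin enrichment of labelled DUBs and LysC/trypsin digestion, peptides were run by diaPASEF LC-MS/MS. The values are average log2 fragment/vehicle ratios from global-median-normalised Spectronaut label-free quantities, tested by unpaired t-test on proteins having ≥2 unique peptides.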

USP22 = molecular target: T2, USP22 (UniProt Q9UPT9)
T2 sequence (whole entry): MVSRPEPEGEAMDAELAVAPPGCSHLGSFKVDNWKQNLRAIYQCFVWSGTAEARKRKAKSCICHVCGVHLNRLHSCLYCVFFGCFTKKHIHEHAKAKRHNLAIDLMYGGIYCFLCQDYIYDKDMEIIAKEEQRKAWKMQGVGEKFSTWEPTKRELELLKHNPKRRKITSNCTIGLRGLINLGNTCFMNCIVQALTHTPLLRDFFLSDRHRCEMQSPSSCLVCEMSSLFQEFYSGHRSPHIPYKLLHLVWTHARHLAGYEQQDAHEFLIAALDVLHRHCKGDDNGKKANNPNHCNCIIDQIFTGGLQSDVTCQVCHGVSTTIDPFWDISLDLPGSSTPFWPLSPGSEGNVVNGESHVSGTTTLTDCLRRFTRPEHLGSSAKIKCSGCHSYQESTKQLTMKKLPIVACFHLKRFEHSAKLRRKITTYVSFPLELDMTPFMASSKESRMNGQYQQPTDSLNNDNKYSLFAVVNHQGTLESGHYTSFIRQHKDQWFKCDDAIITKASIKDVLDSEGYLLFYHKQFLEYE
Procedure, shortened: as §1

USP24 = USP24 (UniProt Q9UPU5)
Procedure, shortened: as §1

USP25 = molecular target: T3, USP25 (UniProt Q9UHP3)
T3 sequence (whole entry): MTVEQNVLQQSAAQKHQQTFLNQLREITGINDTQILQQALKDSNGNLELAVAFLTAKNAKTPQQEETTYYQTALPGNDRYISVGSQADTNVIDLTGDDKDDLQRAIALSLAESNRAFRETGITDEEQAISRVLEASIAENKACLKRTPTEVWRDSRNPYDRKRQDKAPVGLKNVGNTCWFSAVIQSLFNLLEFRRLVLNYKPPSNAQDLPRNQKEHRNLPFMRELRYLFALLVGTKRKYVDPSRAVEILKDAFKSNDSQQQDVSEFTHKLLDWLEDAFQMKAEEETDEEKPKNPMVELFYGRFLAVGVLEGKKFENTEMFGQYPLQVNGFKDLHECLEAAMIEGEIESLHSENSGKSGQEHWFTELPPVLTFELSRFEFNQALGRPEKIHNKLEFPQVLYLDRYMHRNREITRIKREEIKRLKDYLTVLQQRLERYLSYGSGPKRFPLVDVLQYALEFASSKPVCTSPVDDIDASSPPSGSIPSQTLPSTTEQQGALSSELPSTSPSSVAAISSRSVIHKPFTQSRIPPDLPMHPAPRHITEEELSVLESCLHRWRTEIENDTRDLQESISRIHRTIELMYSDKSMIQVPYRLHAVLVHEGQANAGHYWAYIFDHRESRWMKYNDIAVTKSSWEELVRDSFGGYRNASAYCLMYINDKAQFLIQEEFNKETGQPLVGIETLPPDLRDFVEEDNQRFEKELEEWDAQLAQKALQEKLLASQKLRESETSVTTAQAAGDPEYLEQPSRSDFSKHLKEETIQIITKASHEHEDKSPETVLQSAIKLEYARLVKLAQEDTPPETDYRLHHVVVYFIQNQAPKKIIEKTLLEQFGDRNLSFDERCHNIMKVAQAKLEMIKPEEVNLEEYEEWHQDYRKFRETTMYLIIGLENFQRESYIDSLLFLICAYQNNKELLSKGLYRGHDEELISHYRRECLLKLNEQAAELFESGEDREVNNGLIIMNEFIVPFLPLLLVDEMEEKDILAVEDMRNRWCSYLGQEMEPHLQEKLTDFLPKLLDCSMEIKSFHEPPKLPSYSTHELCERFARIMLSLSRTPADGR
Procedure, shortened: as §1

USP28 = molecular target: T4, USP28 (UniProt Q96RU2)
T4 sequence (whole entry): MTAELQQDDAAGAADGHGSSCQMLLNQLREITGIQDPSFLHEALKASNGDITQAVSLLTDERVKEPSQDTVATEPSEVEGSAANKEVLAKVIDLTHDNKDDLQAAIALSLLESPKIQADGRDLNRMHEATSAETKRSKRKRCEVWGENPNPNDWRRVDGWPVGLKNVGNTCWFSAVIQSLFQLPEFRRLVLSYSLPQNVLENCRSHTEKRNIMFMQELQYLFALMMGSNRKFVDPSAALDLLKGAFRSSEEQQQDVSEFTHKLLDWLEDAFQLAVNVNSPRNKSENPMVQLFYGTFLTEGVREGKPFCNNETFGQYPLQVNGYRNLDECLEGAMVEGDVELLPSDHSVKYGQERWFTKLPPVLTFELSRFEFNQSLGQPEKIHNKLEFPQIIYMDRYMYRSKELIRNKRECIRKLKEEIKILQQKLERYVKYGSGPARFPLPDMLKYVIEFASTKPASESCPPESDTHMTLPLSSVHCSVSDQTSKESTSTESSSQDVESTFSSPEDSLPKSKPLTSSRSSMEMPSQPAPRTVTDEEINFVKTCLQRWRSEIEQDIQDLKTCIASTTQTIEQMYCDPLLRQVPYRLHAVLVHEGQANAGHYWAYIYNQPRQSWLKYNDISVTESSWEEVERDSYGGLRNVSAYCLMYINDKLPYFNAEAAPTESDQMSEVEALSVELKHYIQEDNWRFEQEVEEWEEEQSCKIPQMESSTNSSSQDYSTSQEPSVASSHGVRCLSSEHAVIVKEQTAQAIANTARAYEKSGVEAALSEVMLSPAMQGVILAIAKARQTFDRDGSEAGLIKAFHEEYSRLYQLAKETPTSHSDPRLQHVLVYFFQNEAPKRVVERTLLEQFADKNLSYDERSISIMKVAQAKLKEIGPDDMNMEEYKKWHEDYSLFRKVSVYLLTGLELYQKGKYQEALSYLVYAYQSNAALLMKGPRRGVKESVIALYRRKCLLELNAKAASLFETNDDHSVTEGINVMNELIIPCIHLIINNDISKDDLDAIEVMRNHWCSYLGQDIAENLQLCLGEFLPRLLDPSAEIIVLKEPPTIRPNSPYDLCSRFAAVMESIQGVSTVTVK
Procedure, shortened: as §1

Measured: log2 ratio of Biotin-Ahx-Ub-VS probe labelling

Sequence of USP24 (Q9UPU5 whole entry): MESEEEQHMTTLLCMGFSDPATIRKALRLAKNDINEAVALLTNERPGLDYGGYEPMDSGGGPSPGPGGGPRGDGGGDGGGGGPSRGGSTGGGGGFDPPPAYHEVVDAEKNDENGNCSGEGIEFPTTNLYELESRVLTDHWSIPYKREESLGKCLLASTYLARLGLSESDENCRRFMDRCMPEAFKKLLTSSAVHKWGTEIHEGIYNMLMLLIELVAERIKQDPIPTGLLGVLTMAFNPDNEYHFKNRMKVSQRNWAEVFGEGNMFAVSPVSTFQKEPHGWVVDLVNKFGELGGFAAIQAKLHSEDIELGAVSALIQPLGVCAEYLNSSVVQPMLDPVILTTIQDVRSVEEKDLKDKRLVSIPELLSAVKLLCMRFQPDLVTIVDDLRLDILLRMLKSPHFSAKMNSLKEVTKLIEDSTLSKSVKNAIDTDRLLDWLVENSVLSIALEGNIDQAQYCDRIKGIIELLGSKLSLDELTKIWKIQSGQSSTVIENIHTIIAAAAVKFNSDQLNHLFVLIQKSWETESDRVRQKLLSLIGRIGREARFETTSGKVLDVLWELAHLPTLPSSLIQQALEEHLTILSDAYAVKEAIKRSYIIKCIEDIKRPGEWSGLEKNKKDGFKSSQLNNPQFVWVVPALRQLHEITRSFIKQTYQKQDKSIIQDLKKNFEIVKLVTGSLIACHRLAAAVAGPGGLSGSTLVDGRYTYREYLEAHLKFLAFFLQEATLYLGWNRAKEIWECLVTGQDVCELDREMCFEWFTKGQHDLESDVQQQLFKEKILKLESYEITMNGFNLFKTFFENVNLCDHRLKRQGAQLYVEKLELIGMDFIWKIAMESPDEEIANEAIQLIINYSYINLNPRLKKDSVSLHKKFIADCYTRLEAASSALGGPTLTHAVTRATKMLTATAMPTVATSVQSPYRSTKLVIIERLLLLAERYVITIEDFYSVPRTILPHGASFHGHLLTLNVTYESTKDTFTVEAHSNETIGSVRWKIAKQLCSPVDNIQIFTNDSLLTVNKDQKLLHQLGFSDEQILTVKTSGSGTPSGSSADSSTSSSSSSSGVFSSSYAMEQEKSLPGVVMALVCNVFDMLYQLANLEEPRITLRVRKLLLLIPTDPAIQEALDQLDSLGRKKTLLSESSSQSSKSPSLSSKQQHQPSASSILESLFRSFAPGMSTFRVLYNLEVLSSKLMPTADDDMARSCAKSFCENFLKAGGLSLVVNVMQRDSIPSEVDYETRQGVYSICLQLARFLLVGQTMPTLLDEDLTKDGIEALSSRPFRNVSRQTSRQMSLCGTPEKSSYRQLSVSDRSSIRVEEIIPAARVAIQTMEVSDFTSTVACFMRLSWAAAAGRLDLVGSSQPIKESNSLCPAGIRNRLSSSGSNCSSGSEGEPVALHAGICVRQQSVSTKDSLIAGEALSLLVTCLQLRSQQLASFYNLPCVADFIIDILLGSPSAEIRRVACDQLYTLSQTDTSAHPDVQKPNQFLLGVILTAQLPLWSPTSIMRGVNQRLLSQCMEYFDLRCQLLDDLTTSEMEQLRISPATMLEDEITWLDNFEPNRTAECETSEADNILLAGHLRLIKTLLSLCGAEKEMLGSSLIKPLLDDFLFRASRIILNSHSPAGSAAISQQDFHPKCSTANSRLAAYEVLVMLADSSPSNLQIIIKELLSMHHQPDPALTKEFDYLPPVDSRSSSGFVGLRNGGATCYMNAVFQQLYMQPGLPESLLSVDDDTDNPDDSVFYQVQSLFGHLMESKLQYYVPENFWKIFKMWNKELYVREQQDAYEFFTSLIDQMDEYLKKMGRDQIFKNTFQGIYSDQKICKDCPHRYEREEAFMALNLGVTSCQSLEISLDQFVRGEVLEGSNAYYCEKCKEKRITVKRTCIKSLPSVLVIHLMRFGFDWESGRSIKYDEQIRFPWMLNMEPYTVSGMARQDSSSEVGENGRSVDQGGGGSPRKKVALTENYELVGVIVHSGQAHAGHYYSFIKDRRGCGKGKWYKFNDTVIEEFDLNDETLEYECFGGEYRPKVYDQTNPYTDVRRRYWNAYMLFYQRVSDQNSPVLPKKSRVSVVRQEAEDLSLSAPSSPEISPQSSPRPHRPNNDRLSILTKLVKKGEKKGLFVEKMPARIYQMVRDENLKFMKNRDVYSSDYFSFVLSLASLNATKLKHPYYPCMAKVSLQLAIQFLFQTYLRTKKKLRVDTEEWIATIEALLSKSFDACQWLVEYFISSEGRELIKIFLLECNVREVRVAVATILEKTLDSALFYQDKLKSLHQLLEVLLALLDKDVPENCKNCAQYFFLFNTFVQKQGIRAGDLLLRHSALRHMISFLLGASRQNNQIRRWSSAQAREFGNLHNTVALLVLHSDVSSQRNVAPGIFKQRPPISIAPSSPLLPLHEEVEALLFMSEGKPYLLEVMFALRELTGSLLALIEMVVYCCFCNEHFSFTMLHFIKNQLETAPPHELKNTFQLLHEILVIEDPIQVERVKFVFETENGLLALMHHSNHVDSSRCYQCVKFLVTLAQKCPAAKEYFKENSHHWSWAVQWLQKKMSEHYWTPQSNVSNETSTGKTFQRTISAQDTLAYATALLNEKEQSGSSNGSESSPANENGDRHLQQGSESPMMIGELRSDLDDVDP

O=C(CCl)NC1(c2ccc3c(c2)OCCO3)CCCC1
inactive: USP19 -0.103 | USP22 0.0133 | USP24 -0.451 | USP25 -0.337 | USP28 -0.402
